# From PubChem BioAssay
# M1 PAM parental – nonselective calcium activators in parental CHO-K1 cells, primary screen, counter-screen for M1 PAM project, cell-based, Fluo-8 calcium fluorescence, full deck, 1536-well; ATP EC20; 0% at ATP EC20, 100% at ATP max; activation, % at 3 µM; 360,000 compounds, 0.02% hits; AID 602247, 2012;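 active = activation above the run cutoff, the mean activation of all test compounds plus 3 SD, cut at about 40% in these data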;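 also: peak over basal fluorescence ratio in a 140 s read after ATP addition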
# CHO-K1 Ca ag – counter-screen for M1 agonists: effect in parental CHO-K1 cells; activation, % at 3 µM; AID 602248, 2012; 360,000 compounds, 0.48% hits; Fluo-8 calcium fluorescence; scaled to maximal ATP response, vehicle zero; in the data active = activation above about 15%;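 also: untransfected CHO-K1 host cells lacking M1 receptor as counterscreen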
# CHRM1 PAM – human M1 muscarinic receptor positive allosteric modulators, primary screen, CHO-K1 cells, Fluo-8 calcium fluorescence, 1536-well; CHO-K1 hM1, ACh EC20; 0% = ACh EC20, 100% = maximal ACh; activation, % at 3 µM; 360,000 compounds, 0.088% hits; in the data active = activation above about 19%, passing the limit was not always enough
# Target sequence (P11229 whole entry, looked up): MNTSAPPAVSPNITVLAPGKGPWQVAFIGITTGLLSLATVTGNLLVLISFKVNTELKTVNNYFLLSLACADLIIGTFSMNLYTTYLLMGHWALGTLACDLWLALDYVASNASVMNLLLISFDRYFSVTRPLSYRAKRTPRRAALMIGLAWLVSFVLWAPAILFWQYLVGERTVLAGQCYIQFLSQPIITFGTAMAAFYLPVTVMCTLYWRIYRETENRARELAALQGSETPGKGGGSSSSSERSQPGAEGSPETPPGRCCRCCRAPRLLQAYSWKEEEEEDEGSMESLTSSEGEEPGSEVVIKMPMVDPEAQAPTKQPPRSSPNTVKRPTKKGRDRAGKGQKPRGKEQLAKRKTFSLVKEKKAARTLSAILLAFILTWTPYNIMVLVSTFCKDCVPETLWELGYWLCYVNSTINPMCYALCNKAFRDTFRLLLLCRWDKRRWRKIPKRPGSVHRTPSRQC
# CHO-K1 Ca antag – counter-screen for M1 antagonists: effect in parental CHO-K1 cells | ATP-induced calcium, Fluo-8 fluorescence | inhibition, % at 3 µM | 360,000 compounds, 0.6% hits | AID 602250;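 active = inhibition above a per-plate cutoff, the plate's mean sample inhibition plus 3 SD, cut at about 24% in these data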
# CHRM1 antagonist – human M1 muscarinic receptor antagonists, primary screen, CHO-K1 cells, Fluo-8 calcium fluorescence, 1536-well. CHO-K1 hM1, ACh EC80 antagonist. inhibition, % at 3 µM. 360,000 compounds, 1.3% hits. AID 588852, 2011;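 active = percent inhibition above its own plate's cutoff, namely the mean of that plate's compound wells plus 3 SD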;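 also: peak over basal fluorescence ratio during 140 s after agonist addition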
# CHRM1 agonist – human M1 muscarinic receptor agonists, primary screen, Fluo-8 calcium fluorescence, CHO-K1 cells, HTS; Muscarinic acetylcholine receptor M1 (Homo sapiens), P11229; CHO-K1 hM1, agonist mode; 0% DMSO, 100% acetylcholine EC100; activation, % at 3 µM; 360,000 compounds, 0.33% hits;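 active = activation above the run's mean compound activation plus 3 SD, cut at about 16% in these data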;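 also: peak over basal fluorescence ratio within a 140 s kinetic read after compound addition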
# A number is an active result; i = inactive; nt = no result given. Hits are enriched below; roughly 2.3% of the tested compounds scored in any of these assays.
SMILES,M1 PAM parental,CHO-K1 Ca ag,CHRM1 PAM,CHO-K1 Ca antag,CHRM1 antagonist,CHRM1 agonist
Nc1nc(SCC(=O)O)[nH]c(=O)c1NC(=O)c1ccccc1F,i,i,i,i,i,i
O=C(NCc1cccs1)c1ccc(S(=O)(=O)N2CCOCC2)cc1,i,i,i,i,i,i
O=C1C(=Cc2cccn2-c2ccccc2)C(=O)c2ccccc21,i,15,i,i,i,i
CCCCCOc1ccc(NC(=O)C(=O)NCC2CCCN2CC)cc1 (stereo unspecified),i,i,i,25,i,i
CNc1nc(NCC2CCCCC2)c2sccc2n1,i,i,i,i,i,i
CCOc1ccc(CCNC(=O)CSc2nnnn2C)cc1OCC,i,16,i,i,i,i
COc1ccc(N(C)S(=O)(=O)c2cccc(C(=O)OCC(=O)NCc3ccccc3OC)c2)cc1,i,i,i,i,25.2,i
COc1ccc(C(CNC(=O)CNC(=O)c2ccc(F)cc2)N2CCCC2)cc1 (stereo unspecified),i,i,i,i,i,i
CCC1(C(N)=O)CC2C=CC1C2 (stereo unspecified),i,i,i,i,i,i
CN1C[C@@H]2C(c3ccc(Cl)nc3)C3(c4ccccc4)CC2(C3)[C@H]1c1ccccc1 (stereo partly specified),i,i,i,i,84,i
CC1=CC(=O)C=CC1=Nc1ccc(N(C)C)cc1,i,i,i,i,i,i
CCN(CC)CCN(C)Cc1nc(C(c2ccccc2)c2ccccc2)no1,i,i,i,i,75,i
CC1CC(C)CN(c2ccc(C(=O)NCc3ccc4c(c3)OCO4)cc2[N+](=O)[O-])C1 (stereo unspecified),i,i,i,i,i,i
O=C(c1cccc(C(F)(F)F)c1)N1CCC(O)(CS(=O)(=O)Cc2ccc(Cl)cc2)CC1,i,i,i,28.6,i,i
Cc1cc(=O)[nH]c(=S)n1-c1ccccc1,i,i,i,i,i,i
CCOc1ccc(-c2c(C(=O)N/N=C/c3ccc(C)o3)nnn2-c2nonc2N)cc1,i,i,i,i,i,i
CCOc1ccc(NC(=O)COc2ccc(C(=O)NCCc3ccccc3)cc2)cc1,i,i,i,29.3,i,i
CCCCNc1ccc2c3c(cccc13)C(=O)N(CCCC)C2=O,i,348,i,93,90,296
COC(=O)c1ccccc1NC(=O)CCc1ccccc1,i,i,i,24.1,i,i
COc1ccc(CN2CCC(CO)(Cc3cccc(C(F)(F)F)c3)CC2)cc1Cn1cccn1,i,i,i,i,23,i
Cc1ccc(NC(=O)Nc2ccccc2)cc1[N+](=O)[O-],i,i,i,i,i,i
COc1ccc(Cn2c(-c3ccc(OC)cc3)n[nH]c2=S)cc1,i,i,i,i,i,i
CC(C)Oc1ccc(CN2CCC2(C)C(=O)Nc2ccc3c(c2)OCO3)cc1 (stereo unspecified),i,i,i,i,i,i
CN1CCC=C(C(=O)N2c3ccccc3Sc3ccc(Cl)cc32)C1,i,i,i,i,101,i
Cc1[nH]c(=S)[nH]c(=O)c1Cc1ccccc1,i,i,i,i,i,i
SMILES,M1 PAM parental,CHO-K1 Ca ag,CHRM1 PAM,CHO-K1 Ca antag,CHRM1 antagonist,CHRM1 agonist
CC(=O)Nc1ccc(N2C(=O)CSC2c2cccc(Br)c2)cc1 (stereo unspecified),i,i,i,i,i,i
O=C(NCCCc1nc2ccccc2[nH]1)c1cccs1,i,i,i,i,i,i
CCOc1ccc(NC(=O)CCS(=O)(=O)c2ccc(C)cc2)cc1,i,i,i,i,i,i
O=C(O)CC(Cc1ccc(Cl)cc1)C(=O)NCC12CC3CC(CC(C3)C1)C2 (stereo unspecified),i,i,i,i,31,i
CC(C)C[C@H]1CN(CCCC[C@@H]2CNC(=O)C(=O)N2CC2CCCCC2)C(=O)C(=O)N1CC1CCCCC1,i,i,nt,i,nt,nt
Cc1ccc(N2C(=O)CSC2c2c(F)cccc2Cl)cc1 (stereo unspecified),i,i,i,i,98.5,i
CCN(CC)CCOc1ccccc1C(C)=O,i,i,i,i,40,i
CCc1noc(C)c1C(=O)Nc1nc(-c2ccc(OC)cc2)cs1,i,i,i,i,36.6,i
CC1CN(C)C(C)C/C1=N\Oc1ccc([N+](=O)[O-])cc1 (stereo unspecified),i,i,i,i,i,i
O=C(COc1ccc2ccccc2c1Br)Nc1ncn[nH]1,i,19,i,i,i,i
Cc1ccc(C#CC[N+]2(CC#Cc3ccc(C)cc3)CCCCC2)cc1,i,i,i,i,48,i
Cc1cc(/C=N/n2cnnc2)c(C)n1-c1ccc(OCc2ccc(F)cc2)cc1,i,i,i,i,45.7,i
O=C(NCCc1ccc(F)cc1)C(=O)NCC1CCCN1S(=O)(=O)c1ccccc1 (stereo unspecified),i,i,i,i,26.7,i
Cc1noc(C)c1COc1ccccc1C(=O)NCCOc1ccccc1,i,i,i,i,i,i
OCC1(Cc2cccc(C(F)(F)F)c2)CCN(Cc2cc(F)cc(F)c2)CC1,i,i,i,i,i,i
COc1ccc(C(O)(CCc2ccccc2)CCN2CCCCC2)cc1 (stereo unspecified),i,i,i,i,84,i
CCCn1c(=O)c(C(=O)NCc2ccncc2)c(O)c2ccccc21,i,i,i,29,i,i
COc1cccc(C(=O)OCCNC(=O)c2cccnc2)c1,i,i,i,i,i,i
O=C(NCCO)c1ccc2nc(-c3ccco3)c(-c3ccco3)nc2c1,i,i,i,i,i,i
O=[N+]([O-])c1ccc(OCC(O)CN(C2CCCCC2)C2CCCCC2)cc1 (stereo unspecified),i,i,i,i,i,i
COC(=O)c1cc(C(=O)NCc2ccc3c(c2)OCO3)cc([N+](=O)[O-])c1,i,i,i,i,i,i
O=S1(=O)N=C(N2CCc3ccccc3C2)c2ccccc21,i,i,i,i,36.4,i
CCC(C)C(CO)NCCCn1cnc2c(OC)ncnc21 (stereo unspecified),i,i,i,i,20.8,i
CCN(C1CCS(=O)(=O)C1)S(=O)(=O)c1ccc2ccccc2c1 (stereo unspecified),i,i,i,i,i,i
CCC(C)(C)C(=O)Nc1ncc(S(=O)(=O)c2ccc([N+](=O)[O-])cc2)s1,i,i,i,i,i,i
CCn1c(SCC(=O)Nc2cccc(C)c2)nc2c(c1=O)SC(C)C2 (stereo unspecified),i,i,i,35,i,i
